Measurements reported in PubChem BioAssay (EPA / NIEHS).
Several values for one entry are separate records, joined by “and”; a condition that tells them apart may be missing. Equal values may be shown once. Inconclusive results are not listed. Some structures have more than one record in an assay (separate samples or runs), and their calls can disagree. Activity calls are given as the source filed them. The calls were made as follows: active = hit-call score of the fitted dose curve at least 0.9, where 1 is the maximum; inconclusive = response in the unintended direction; inactive = score below 0.9.

Target: Oxysterols receptor LXR-alpha (Homo sapiens) (UniProt Q13133)
Experiment: ATG_LXRa_TRANS: Attagene TRANS-FACTORIAL HepG2 Assay for human Liver X Receptor alpha (LXRa) (AID 2282980)
Settings: HepG2 Attagene TRANS reporter, LXRa transactivation
Protocol: ATG_TRANS is a cell-based, multiplexed-readout assay that uses HepG2, a human liver cell line, with measurements taken at 24 hours after chemical dosing in a 24-well plate.ATG_LXRa_TRANS is one of 30 assay component(s) measured or calculated from the ATG_TRANS assay. It is designed to make measurements of mRNA induction, a form of inducible reporter, as detected with fluorescence intensity signals by Reverse transcription polymerase chain reaction (RT-PCR) and Capillary electrophoresis technology.Data from the assay component ATG_LXRa_TRANS was analyzed into 1 assay endpoint. This assay endpoint, ATG_LXRa_TRANS, was analyzed in the positive analysis fitting direction relative to DMSO as the negative control and baseline of activity. Using a type of inducible reporter, measures of mRNA for gain-of-signal activity can be used to understand the reporter gene at the transcription factor-level as they relate to the gene NR1H3. Furthermore, this assay endpoint can be referred to as a primary readout, because this assay has produced multiple assay endpoints where this one serves a reporter gene function. To generalize the intended target to other relatable targets, this assay endpoint is annotated to the nuclear receptor intended target family, where the subfamily is non-steroidal.
Human liver HepG2 cells are transiently transfected with multiple reporter transcription units (MRTUs) in 6-well plates using FuGene 6 reagent (Roche; 3 ml FuGene/1 mg DNA). The MRTU constructs are regulated by a cis-regulating element (promoter). […] A major difference between the CIS and TRANS system is that in CIS activities of endogenous TFs are measured, whereas the TRANS assay evaluates changes in activities of exogenous, chimeric NR-Gal4 proteins. […] At the end of 24 hour incubation, total RNA was isolated using TriZol reagent (Invitrogen). The isolated RNA is then reverse-transcribed using oligo(dT) primer and Mo-MLV reverse transcriptase (Invitrogen) with DNAse I (Ambion) treatment for 30 min. The one-tenth of the produced cDNA was amplified by PCR using Taq DNA polymerase (Invitrogen) and two reporter sequence-specific primers. The PCR products were fluorescently labeled by primer extension with 6-arboxyfluorescein (6-FAM) 5'-labeled reporter sequence-specific primer (2 min at 95 C, 20 s at 68 C and 10 min at 72 C) and these products were digested with 5U of HpaI (New England Biolabs) for 2h at 37 C. The fragments were purified using Qiaquick PCR columns (Qiagen), analyzed on an ABI 3130xL genetic analyzer (Applied Biosystems) with peak positions identified by using a set of X-rhodamine (ROX)-labeled MapMarker1000 molecular weight standards (BioVentures). The raw capillary electrophoresis data was processed using Attagraph software (Attagene).

Oxysterols receptor LXR-alpha (Homo sapiens), sequence (Q13133 whole entry, looked up): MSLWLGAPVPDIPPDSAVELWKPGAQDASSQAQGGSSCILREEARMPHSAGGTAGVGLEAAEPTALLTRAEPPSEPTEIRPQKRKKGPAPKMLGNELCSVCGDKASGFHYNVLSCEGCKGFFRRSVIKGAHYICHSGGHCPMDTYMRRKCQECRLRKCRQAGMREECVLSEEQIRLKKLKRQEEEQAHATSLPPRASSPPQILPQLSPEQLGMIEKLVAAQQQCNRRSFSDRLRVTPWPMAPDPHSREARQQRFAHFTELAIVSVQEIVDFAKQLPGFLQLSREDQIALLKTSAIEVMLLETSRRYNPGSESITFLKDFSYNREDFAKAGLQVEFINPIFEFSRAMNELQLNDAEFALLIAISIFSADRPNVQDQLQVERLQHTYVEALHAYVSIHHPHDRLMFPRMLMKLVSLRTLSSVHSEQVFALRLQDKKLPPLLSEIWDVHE

SMILES | outcome | AC50
Clc1ccc(Cl)cc1 | inactive | 
O=C(N[C@H]1CN2CCC1CC2)c1cc2ccoc2cn1 | inactive | 
CCC(C)(c1ccc(O)cc1)c1ccc(O)cc1 | inactive | 
O=C(NC(=O)c1c(F)cccc1F)Nc1cc(Cl)c(OC(F)(F)C(F)F)c(Cl)c1 | inactive | 
NS(=O)(=O)C(F)(F)C(F)(F)C(F)(F)C(F)(F)C(F)(F)C(F)(F)C(F)(F)C(F)(F)F | inactive | 
CCCCCCCCCc1ccc(O)cc1 | inactive | 
C=CC(N)=O | inactive | 
Oc1c(Cl)c(Cl)c(Cl)c(Cl)c1Cl | inactive | 
O=S(=O)(O)C(F)(F)C(F)(F)C(F)(F)C(F)(F)F | inactive | 
Cc1cc(-c2ccc(N)c(C)c2)ccc1N | inactive | 
O=C(O)C(F)(F)C(F)(F)C(F)(F)C(F)(F)C(F)(F)C(F)(F)C(F)(F)C(F)(F)F | inactive | 
Cc1cc(O)ccc1Cl |  | 24.3 µM (active)
CCC(C)c1cc([N+](=O)[O-])cc([N+](=O)[O-])c1O (stereo not given) | inactive | 
N#Cc1ccc(N(CC(N)=O)CC(F)(F)F)cc1C(F)(F)F | inactive | 
CN(C)c1nc(=O)n(C2CCCCC2)c(=O)n1C | inactive | 
COS(=O)(=O)OC | inactive | 
Clc1ccc(C(c2ccccc2Cl)C(Cl)(Cl)Cl)cc1 (stereo not given) | inactive | 

SMILES | outcome | AC50
CC(C)(c1ccccc1)c1ccc(O)cc1 | inactive | 
Cc1ccccc1CO[C@@H]1C[C@@]2(C(C)C)CC[C@]1(C)O2 |  | 32 µM (active)
CC(C)C(=O)OCC(C)(C)C(OC(=O)C(C)C)C(C)C (stereo not given) | inactive | 
Oc1ccc(Cl)cc1Cl | inactive | 
CCOC(=O)C(O)(c1ccc(Cl)cc1)c1ccc(Cl)cc1 | inactive | 
O=C(O)C(F)(F)C(F)(F)C(F)(F)C(F)(F)C(F)(F)C(F)(F)C(F)(F)C(F)(F)C(F)(F)F | inactive | 
Cc1ccccc1O | inactive | 
CCC(=O)O[C@H]1CC[C@H]2[C@@H]3CCC4=CC(=O)CC[C@]4(C)[C@H]3CC[C@]12C | inactive | 25.3 µM (active)
CCOP(=S)(OCC)SCSC(C)(C)C |  | 12 µM (active) and 12.9 µM (active)
ClC(Cl)=C(c1ccc(Cl)cc1)c1ccc(Cl)cc1 | inactive | 
Nn1cnnc1 | inactive | 
CC(C)(O)C(=O)Nc1ccc([N+](=O)[O-])c(C(F)(F)F)c1 | inactive | 
O=C(O)C(F)(F)C(F)(F)C(F)(F)C(F)(F)C(F)(F)F | inactive | 
C[C@]12CCC(=O)C=C1CC[C@@H]1[C@@H]2CC[C@]2(C)C(=O)CC[C@@H]12 | inactive | 
O=S(=O)(O)C(F)(F)C(F)(F)C(F)(F)C(F)(F)C(F)(F)C(F)(F)F | inactive | 
C[C@]12CCC(=O)C=C1CC[C@@H]1[C@@H]2CC[C@@]2(C)[C@H]1CC[C@]2(C)O | inactive | 
CCNc1nc(NC(C)C)nc(SC)n1 | inactive | 
